Experimental data reported in PubChem BioAssay (NCI).
Several values for one entry are separate records, joined by “and”; a condition that tells them apart may be missing. Equal entries are not always repeated. The panel holds about 83,000 compounds, 20% with a hit somewhere; the sample as a whole holds those more often.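 Cell lines were cultured in 96-well plates, exposed to a single compound concentration, and assessed for percent growth 48 hours later.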 Activity calls are given as the source filed them. The calls were made as follows: active = growth percent below 10; inactive = the rest.

tested on: MDA-MB-468 breast; experiment: NCI-60 one-dose screen, 48 h (100 = growth as untreated, 0 = no growth, -100 = all killed); details: 10 µM unless noted

| SMILES | growth |
| --- | --- |
| O=C(CSc1nccc(Nc2ccc(S(=O)(=O)Nc3ccccn3)cc2)n1)c1ccc(Cl)cc1 | 81.2% (inactive) |
| CCCCC1CCCC12NC(=O)NC2=O (stereo not given) | 112% (inactive) |
| O=C(O)Cc1ccc(O)c(O)c1 | 86% (inactive) |
| CC(C)=CCCC(C)c1ccc(C)c2c1OCN(CC1CCNCC1)C2 (stereo not given) | 7.48% (active) |
| CCCCCCCC/C=C\CCCCCCCCOc1cccc(CC(=O)NCC[N+]2(C)CCCCC2)c1 | 52.6% (inactive) |
| COC(=O)CCC1=C(CC(=O)OC)C(C)=N/C1=C\c1[nH]c(-c2ccc[nH]2)cc1OC | 61.9% (inactive) |
| O=C(CC(CC(=O)c1ccccc1)c1ccccn1)c1ccccc1 | 102% (inactive) |
| COc1ccc(Nc2ncc(Br)c(NCCCNC(=O)C3CCC3)n2)cc1 | 71.2% (inactive) |
| COC(=O)[C@]1(CCSC)N[C@H](c2cn(-c3ccccc3)nc2C)[C@@H]2C(=O)N(c3ccc(C)cc3)C(=O)[C@@H]21 | 127% (inactive) |
| O=C1/C(=C\c2ccc[nH]2)c2ccccc2N1c1ccccc1 | 0.806% (active) |
| O=C(CC12CC3CC(CC(C3)C1)C2)NCCOCCOCCNC(=O)c1cc2c(o1)C(=O)c1ccccc1C2=O | -60.7% (active) |
| CCCCCCCCCCCC(c1ccccc1)N(C)C (stereo not given) | 95.4% (inactive) |
| COc1ccc(/C(=C2\O[C@@H]([C@H](O)CO)[C@H]3OC(C)(C)O[C@@H]23)c2cc(OC)c(OC)c(OC)c2)cc1O | 107% (inactive) |
| Cc1nc(-c2ccccc2)cc2c(O)c(C(=O)N/N=C/Cc3ccccc3)[nH]c(=O)c12 | 111% (inactive) |
| COc1cc2nccc(Oc3ccc(NC(=O)C4(C(=O)Nc5ccc(F)cc5)CC4)cc3)c2cc1OC(=O)c1ccc(N)cc1 | 59.3% (inactive) |
| C/C(=N/O)c1ccc(NC(=O)Cn2nc(-c3ccc(Cl)cc3)nc2N)cc1 | 100% (inactive) |
| CN(C)CCNC(=O)c1ccc(-c2nc3ccc4[nH]ncc4c3c3c2COCC3)cc1 | -54.5% (active) |
| NC(CCl)=NCCC[C@H](N)C(=O)O | 91.8% (inactive) |
| S=c1ccc2ccccc2[nH]1 | 98% (inactive) and 116% (inactive) |
| NS(=O)(=O)Oc1cccc(-c2nc3sccn3c2-c2ccccc2)c1 | 18.6% (inactive) |

| SMILES | growth |
| --- | --- |
| COc1cc2c(cc1-c1c(C)noc1C)ncc1nc(C3CCOCC3)n([C@H](C)COC(F)F)c12 | 40% (inactive) |
| O=C(Cn1cc(CO)nn1)Nc1nc2ccccc2s1 | 101% (inactive) |
| CC(C)(C)N1CC(OC(N)=O)C1 | 84.9% (inactive) |
| O=C(Nc1ccc(Cl)cc1)c1cc2cc(F)ccc2cc1O | -1.3% (active) |
| O=S(=O)(NCl)c1ccccc1 | 108% (inactive) |
| O=C(Nc1ccc(Br)cc1)Nc1ccccc1Cl | 69.2% (inactive) |
| N#Cc1cnc2cc(OC[C@@H](O)CO)c(NC(=O)C3CCCC3)cc2c1Nc1ccc(OCc2cccc(F)c2)c(Cl)c1 | -20.9% (active) |
| CC(c1ccccc1)N1C(=O)CSC1=S (stereo not given) | -5.47% (active) |
| CC/C=C\C[C@H](F)C/C=C1/C(=O)C=C[C@@H]1C/C=C\CCCC(=O)O | 52.6% (inactive) |
| CC1Cc2c(N(C)C)ncnc2N(C)c2ccc(O)cc21 (stereo not given) | 79.4% (inactive) |
| Cc1ccc(NC(=O)c2nc(S(C)(=O)=O)oc2-c2ccc(F)cc2)cc1Nc1ccc2ncn(C)c(=O)c2c1 | 16.8% (inactive) |
| O=C(CCn1cc[n+](CC(=O)c2ccc(-c3ccccc3)cc2)c1)Nc1cccc2cccnc12 | -16.8% (active) |
| C[C@]12C=CC(=O)C=C1CCC1C2[C@@H](O)C[C@@]2(C)C1CC[C@]2(O)C(=O)COC(=O)CCC(=O)O (stereo not given in full) | 115% (inactive) |
| O=C1/C(=C/c2ccc(C(F)(F)F)cc2)COc2ccc(O)cc21 | 100% (inactive) |
| Cc1ccc(NC(=O)c2cccc(CN3CCN(C)CC3)c2)cc1Oc1ccc(-c2[nH]nc3ncnc(N)c23)cc1 | 51.3% (inactive) |
| O=C1/C(=C/c2cc(F)cc(F)c2)Cc2cc3c(cc21)OCO3 | 8.61% (active) |
| CCCCCN(CCCCC)CCCNc1c2c(nc3ccc(Cl)cc13)CCCC2 | 8.01% (active) |
| Clc1cc(Cl)c(OCCCCCCN2CCNCC2)c(Cl)c1 | -12.2% (active) |
| Clc1ccc(/C=C/c2nc(N3CCOCC3)c3nc(Cl)c(Cl)cc3n2)cc1 | 102% (inactive) |
| O=C1c2ccccc2C(=O)c2c1oc1ccc3ccccc3c21 | -10.4% (active) |
